The assay addresses Cyclin-dependent kinase 2 (Homo sapiens) + Cyclin-A2 (Homo sapiens) (UniProt P20248+P24941). Nature of the assay: CDK2/cyclin A inhibitors, off-target check, dose response, selectivity assay for Dyrk1A inhibitor project, biochemical, dry powder, set 3 (AID 651681). The conditions noted are these: CDK2/cyclin A ADP-Glo luminescence, histone H1 peptide; series mostly up to 10 µM.

The source made the active and inactive calls.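 Rule for the calls: active = compound with fitted CDK2 half-maximal potency at or below twice its top tested dose; inconclusive = flat curve near 30 to 70% inhibition, or poor fit; inactive = the rest.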

Chain of Cyclin-dependent kinase 2 (Homo sapiens) + Cyclin-A2 (Homo sapiens) (P20248 whole entry, looked up, one chain of several): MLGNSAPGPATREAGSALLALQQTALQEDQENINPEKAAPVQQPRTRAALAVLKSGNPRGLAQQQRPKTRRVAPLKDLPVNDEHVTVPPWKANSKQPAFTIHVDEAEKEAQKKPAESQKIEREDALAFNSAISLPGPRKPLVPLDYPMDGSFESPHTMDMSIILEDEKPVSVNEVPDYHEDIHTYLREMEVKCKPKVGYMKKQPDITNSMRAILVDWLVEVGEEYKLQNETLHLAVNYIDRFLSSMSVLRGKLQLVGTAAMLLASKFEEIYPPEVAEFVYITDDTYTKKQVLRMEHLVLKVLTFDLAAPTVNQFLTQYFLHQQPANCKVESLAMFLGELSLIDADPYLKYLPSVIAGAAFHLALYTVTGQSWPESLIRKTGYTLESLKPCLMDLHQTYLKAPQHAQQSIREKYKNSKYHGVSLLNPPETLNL

Regarding `COc1ccc2c(c1)[nH]c1c(C)nccc12`, the result was inactive.

The values are drawn from PubChem BioAssay AID651681 (Broad Institute, 2012).
